# Measurements from publication PMC6579518.
# Assays:
# [1] = target: Cytoplasmic 60S subunit biogenesis factor REI1 (UniProt P38344); test: cross-link between two proteins; cross-linking mass spectrometry
# [2] = target: Large ribosomal subunit protein eL18A (UniProt P0CX49); test: as above
# [3] = target: Large ribosomal subunit protein eL19A (UniProt P0CX82); test: as above
# [4] = target: Large ribosomal subunit protein uL2A (UniProt P0CX45); test: as above
# Large subunit GTPase 1 = Large subunit GTPase 1 (UniProt P53145); test: as above
# [5] = target: Large ribosomal subunit protein eL20A (UniProt P0CX23); test: as above
# [6] = target: rRNA biogenesis protein RRP5 (UniProt Q05022); test: as above
# [7] = target: Large ribosomal subunit protein eL32 (UniProt P38061); test: as above
# [8] = target: Large ribosomal subunit protein eL37A (UniProt P49166); test: as above
# [9] = target: Large ribosomal subunit protein uL13B (UniProt P26785); test: as above
# [10] = target: Shuttling pre-60S factor ECM1 (UniProt P39715); test: as above
# [11] = target: Nucleolar GTP-binding protein 1 (UniProt Q02892); test: as above
# [12] = target: Probable metalloprotease ARX1 (UniProt Q03862); test: as above
# [13] = target: Proteasome-interacting protein CIC1 (UniProt P38779); test: as above
# [14] = target: Pumilio homology domain family member 6 (UniProt Q04373); test: as above
# UPF0642 protein YBL028C = UPF0642 protein YBL028C (UniProt P38202); test: as above
# [15] = target: WD repeat-containing protein JIP5 (UniProt Q06214); test: as above
# [16] = target: U3 small nucleolar RNA-associated protein 22 (UniProt P53254); test: cross-link between two proteins; affinity purification or IP with mass spectrometry; cross-linking mass spectrometry
# Sequence of Large ribosomal subunit protein eL43A, P0CX25 (P0CX25 whole entry): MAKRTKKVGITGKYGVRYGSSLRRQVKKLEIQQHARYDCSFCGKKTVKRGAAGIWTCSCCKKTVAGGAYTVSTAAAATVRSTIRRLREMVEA
# Sequence of Large ribosomal subunit protein eL19A (P0CX82 whole entry): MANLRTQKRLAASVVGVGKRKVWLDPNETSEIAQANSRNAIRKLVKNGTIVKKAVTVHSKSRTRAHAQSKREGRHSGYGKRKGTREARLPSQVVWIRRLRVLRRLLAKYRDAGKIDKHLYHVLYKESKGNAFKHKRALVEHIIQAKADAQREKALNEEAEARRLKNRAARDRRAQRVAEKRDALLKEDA
# Sequence of Large ribosomal subunit protein eL20A (P0CX23 whole entry): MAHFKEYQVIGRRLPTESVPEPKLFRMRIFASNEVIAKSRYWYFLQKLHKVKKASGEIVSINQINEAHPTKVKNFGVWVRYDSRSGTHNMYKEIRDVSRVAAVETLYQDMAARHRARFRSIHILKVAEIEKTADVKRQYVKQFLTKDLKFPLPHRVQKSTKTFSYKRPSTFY
# Sequence of Probable metalloprotease ARX1 (Q03862 whole entry): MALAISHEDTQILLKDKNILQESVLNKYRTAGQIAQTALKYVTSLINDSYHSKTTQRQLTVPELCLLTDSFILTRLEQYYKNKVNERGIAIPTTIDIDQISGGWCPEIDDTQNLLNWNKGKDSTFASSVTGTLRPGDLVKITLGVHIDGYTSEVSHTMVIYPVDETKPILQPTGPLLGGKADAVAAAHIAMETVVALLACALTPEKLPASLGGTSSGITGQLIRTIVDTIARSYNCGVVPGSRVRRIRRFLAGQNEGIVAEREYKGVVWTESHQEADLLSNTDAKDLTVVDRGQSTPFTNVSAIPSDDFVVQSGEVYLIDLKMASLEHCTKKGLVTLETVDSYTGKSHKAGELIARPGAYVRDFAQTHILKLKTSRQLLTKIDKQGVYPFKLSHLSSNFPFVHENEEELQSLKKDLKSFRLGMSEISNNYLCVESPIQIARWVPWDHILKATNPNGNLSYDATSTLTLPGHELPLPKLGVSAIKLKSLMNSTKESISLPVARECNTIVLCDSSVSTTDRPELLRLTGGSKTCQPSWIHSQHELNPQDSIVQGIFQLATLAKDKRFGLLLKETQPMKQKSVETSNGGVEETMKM
# Sequence of UPF0642 protein YBL028C (P38202 whole entry): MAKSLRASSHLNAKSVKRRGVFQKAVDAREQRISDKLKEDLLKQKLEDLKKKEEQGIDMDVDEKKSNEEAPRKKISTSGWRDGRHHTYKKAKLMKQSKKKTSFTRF
# Sequence of Large ribosomal subunit protein uL2A, P0CX45 (P0CX45 whole entry): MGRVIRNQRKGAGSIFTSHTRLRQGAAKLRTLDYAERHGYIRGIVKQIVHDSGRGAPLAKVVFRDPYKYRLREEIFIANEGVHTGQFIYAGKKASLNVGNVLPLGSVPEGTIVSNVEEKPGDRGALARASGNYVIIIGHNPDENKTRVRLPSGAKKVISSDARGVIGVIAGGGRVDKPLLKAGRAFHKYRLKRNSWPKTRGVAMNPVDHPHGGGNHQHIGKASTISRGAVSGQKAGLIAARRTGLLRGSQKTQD
# Sequence of Large ribosomal subunit protein uL2A (P0CX45 whole entry): as above
# Sequence of Large ribosomal subunit protein eL18A (P0CX49 whole entry): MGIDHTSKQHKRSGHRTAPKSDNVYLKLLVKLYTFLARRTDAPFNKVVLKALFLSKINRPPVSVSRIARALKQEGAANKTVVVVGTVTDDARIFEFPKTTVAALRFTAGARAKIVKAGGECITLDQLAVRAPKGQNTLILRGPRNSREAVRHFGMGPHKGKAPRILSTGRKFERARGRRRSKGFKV
# Sequence of Large subunit GTPase 1 (P53145 whole entry): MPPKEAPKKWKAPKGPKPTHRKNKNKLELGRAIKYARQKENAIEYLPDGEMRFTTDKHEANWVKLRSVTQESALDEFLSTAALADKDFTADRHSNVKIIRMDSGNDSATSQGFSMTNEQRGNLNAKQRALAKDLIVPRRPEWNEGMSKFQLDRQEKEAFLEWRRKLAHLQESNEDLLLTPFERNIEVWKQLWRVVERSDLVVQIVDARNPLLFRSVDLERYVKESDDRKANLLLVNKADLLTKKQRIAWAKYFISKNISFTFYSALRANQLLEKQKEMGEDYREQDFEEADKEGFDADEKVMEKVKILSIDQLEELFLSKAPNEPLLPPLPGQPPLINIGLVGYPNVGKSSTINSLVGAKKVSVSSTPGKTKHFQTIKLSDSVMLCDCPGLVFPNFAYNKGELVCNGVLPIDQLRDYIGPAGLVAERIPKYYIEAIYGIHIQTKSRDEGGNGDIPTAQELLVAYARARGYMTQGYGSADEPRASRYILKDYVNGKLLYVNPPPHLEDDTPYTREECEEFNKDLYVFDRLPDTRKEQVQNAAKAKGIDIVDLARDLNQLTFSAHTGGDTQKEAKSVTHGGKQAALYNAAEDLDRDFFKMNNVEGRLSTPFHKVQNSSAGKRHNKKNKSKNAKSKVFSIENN
# Sequence of rRNA biogenesis protein RRP5 (Q05022 whole entry): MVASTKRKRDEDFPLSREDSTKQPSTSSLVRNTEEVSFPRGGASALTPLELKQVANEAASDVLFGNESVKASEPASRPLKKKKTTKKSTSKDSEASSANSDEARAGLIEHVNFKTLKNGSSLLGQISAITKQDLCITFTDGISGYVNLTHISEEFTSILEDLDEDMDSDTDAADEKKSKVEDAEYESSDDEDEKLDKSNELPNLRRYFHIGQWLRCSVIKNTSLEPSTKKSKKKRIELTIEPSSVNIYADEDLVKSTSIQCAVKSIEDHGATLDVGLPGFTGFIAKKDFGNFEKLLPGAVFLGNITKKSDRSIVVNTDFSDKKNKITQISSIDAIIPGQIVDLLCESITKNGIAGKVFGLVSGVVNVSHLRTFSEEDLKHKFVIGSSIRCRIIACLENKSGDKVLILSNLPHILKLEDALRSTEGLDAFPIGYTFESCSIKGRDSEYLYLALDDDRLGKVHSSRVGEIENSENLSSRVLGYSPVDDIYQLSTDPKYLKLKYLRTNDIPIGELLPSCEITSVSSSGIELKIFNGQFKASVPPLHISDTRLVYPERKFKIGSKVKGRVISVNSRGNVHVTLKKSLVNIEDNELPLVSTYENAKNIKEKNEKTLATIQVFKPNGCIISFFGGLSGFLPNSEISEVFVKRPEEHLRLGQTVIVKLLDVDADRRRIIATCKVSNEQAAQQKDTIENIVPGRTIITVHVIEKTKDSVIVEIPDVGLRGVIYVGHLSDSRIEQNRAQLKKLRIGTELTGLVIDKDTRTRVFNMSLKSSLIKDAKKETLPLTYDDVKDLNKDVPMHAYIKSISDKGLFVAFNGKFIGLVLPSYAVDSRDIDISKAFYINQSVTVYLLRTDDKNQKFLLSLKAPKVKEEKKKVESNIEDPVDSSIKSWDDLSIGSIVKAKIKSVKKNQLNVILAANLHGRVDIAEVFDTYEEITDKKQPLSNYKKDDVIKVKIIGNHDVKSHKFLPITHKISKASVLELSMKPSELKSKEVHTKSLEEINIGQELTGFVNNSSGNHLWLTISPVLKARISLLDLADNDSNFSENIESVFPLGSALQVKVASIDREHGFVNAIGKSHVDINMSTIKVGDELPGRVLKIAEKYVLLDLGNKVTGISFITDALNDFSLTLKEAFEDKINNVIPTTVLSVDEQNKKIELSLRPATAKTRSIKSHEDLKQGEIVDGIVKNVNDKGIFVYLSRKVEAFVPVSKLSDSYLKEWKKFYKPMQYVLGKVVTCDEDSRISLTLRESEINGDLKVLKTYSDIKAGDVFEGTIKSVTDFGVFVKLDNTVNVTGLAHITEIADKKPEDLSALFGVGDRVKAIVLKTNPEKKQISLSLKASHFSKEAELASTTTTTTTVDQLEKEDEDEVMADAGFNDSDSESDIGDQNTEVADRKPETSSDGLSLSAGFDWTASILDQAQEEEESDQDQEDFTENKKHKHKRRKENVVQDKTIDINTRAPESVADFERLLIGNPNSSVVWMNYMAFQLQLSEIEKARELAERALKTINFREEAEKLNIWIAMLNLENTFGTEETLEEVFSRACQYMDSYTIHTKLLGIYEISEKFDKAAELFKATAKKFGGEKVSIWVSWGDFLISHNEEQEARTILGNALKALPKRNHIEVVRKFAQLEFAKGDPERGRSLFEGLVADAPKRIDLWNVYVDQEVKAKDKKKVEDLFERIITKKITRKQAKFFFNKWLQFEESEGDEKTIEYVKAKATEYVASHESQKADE
# Sequence of Large ribosomal subunit protein eL15A, P05748 (P05748 whole entry): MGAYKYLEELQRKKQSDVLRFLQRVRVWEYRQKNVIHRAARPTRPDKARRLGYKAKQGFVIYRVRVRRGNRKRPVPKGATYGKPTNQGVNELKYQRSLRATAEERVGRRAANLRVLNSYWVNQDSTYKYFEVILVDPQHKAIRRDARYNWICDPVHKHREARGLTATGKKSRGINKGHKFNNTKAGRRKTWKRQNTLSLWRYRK
# Sequence of Shuttling pre-60S factor ECM1 (P39715 whole entry): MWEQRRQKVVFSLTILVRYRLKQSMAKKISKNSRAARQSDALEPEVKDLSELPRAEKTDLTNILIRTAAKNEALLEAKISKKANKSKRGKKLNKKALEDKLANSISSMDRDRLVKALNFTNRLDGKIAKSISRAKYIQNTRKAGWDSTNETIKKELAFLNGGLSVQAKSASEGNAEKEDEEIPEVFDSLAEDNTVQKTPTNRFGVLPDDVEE
# Sequence of Large ribosomal subunit protein uL1A, P0CX43 (P0CX43 whole entry): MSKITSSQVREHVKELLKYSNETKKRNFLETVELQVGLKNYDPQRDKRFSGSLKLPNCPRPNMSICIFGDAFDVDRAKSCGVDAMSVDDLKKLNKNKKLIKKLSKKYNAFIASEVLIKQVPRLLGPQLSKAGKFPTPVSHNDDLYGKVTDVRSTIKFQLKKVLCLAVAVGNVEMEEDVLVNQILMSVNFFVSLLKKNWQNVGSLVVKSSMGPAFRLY
substance,measurement,setting,value
"Large ribosomal subunit protein eL24A, P04449",listed as a hit,[1],yes
"Large ribosomal subunit protein eL29, P05747",listed as a hit,[2],yes
"Large ribosomal subunit protein uL15, P02406",listed as a hit,[2],yes
"Ubiquitin-ribosomal protein eS31 fusion protein, P05759",listed as a hit,[3],yes
"Large ribosomal subunit protein eL43A, P0CX25",listed as a hit,[3],yes
same,listed as a hit,[4],yes
same,listed as a hit,Large subunit GTPase 1,yes
"Large ribosomal subunit protein uL30A, P05737",listed as a hit,[5],yes
same,listed as a hit,[6],yes
"Large ribosomal subunit protein eL33A, P05744",listed as a hit,[5],yes
"27S pre-rRNA (guanosine(2922)-2'-O)-methyltransferase, P25582",listed as a hit,[7],yes
"Large ribosomal subunit protein uL29A, P0CX84",listed as a hit,[8],yes
"Large ribosomal subunit protein eL15A, P05748",listed as a hit,[9],yes
"Large ribosomal subunit protein uL14A, P0CX41",listed as a hit,[4],yes
"Large ribosomal subunit protein uL2A, P0CX45",listed as a hit,Large subunit GTPase 1,yes
same,listed as a hit,[10],yes
"Pescadillo homolog, P53261",listed as a hit,[11],yes
"Large ribosomal subunit protein uL24A, P05743",listed as a hit,[12],yes
"Cytoplasmic 60S subunit biogenesis factor REI1, P38344",listed as a hit,[12],yes
"Large ribosomal subunit protein uL13A, P26784",listed as a hit,[13],yes
"Large ribosomal subunit protein uL5A, P0C0W9",listed as a hit,[14],yes
"Large ribosomal subunit protein uL6A, P05738",listed as a hit,UPF0642 protein YBL028C,yes
"Large ribosomal subunit protein uL3, P14126",listed as a hit,UPF0642 protein YBL028C,yes
"Large ribosomal subunit protein uL1A, P0CX43",listed as a hit,[15],yes
"Heat shock protein SSA1, P10591",listed as a hit,[16],yes
